Source: paper PMC5540273 (PLoS ONE, 2017)

Tests used:
Conditions in all cases: concentration: 1 μM,replicates: in singlicate; n = 1
[1] = system: RIOK1
[2] = system: RIOK2
[3] = system: RIOK3
[4] = system: RIPK1
[5] = system: RIPK2
[6] = system: RIPK4
[7] = system: RIPK5
[8] = system: ROCK1
[9] = system: ROCK2
[10] = system: ROS1
[11] = system: RPS6KA4(Kin.Dom.1-N-terminal)
[12] = system: RPS6KA4(Kin.Dom.2-C-terminal)
[13] = system: RPS6KA5(Kin.Dom.1-N-terminal)
[14] = system: RPS6KA5(Kin.Dom.2-C-terminal)
[15] = system: T1, RSK1(Kin.Dom.1-N-terminal)
T1 construct: gene RPS6KA1

[16] = system: T2, RSK1(Kin.Dom.2-C-terminal)
T2 construct: gene RPS6KA1

[17] = system: T3, RSK2(Kin.Dom.1-N-terminal)
T3 construct: gene RPS6KA3

[18] = system: T4, RSK2(Kin.Dom.2-C-terminal)
T4 construct: gene RPS6KA3

[19] = system: T5, RSK3(Kin.Dom.1-N-terminal)
T5 construct: gene RPS6KA2

[20] = system: T6, RSK3(Kin.Dom.2-C-terminal)
T6 construct: gene RPS6KA2
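Note: KINOMEscan kinase panel screen.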

Row | SMILES | %Inh [1] | %Inh [2] | %Inh [3] | %Inh [4] | %Inh [5] | %Inh [6] | %Inh [7] | %Inh [8] | %Inh [9] | %Inh [10] | %Inh [11] | %Inh [12] | %Inh [13] | %Inh [14] | %Inh [15] | %Inh [16] | %Inh [17] | %Inh [18] | %Inh [19] | %Inh [20]
1 | Cl.c1ccc(Oc2ccc(Nc3ccnc4cc(-c5ccc(CN6CCNCC6)o5)ccc34)cc2)nc1 [GW567142] | 0% | 0% | 0% | 0% | 95.5% | 0% | 4% | 5% | 32% | 0% | 0% | 0% | 0% | 14% | 2% | 16% | 0% | 0% | 0% | 9%
2 | Cc1ccc(Nc2ccnc(Nc3ccc4c(c3)CS(=O)(=O)C4)n2)cc1O.Cl [GW579362] | 99.8% | 66% | 95.7% | 25% | 93.6% | 98.6% | 89% | 48% | 50% | 81% | 15% | 0% | 0% | 18% | 20% | 7% | 0% | 55% | 47% | 11%
3 | COC(=O)Nc1nc2cc(Oc3ccc(NC(=O)Nc4cc(C(F)(F)F)ccc4Cl)cc3)ccc2[nH]1.Cl [GW697465] | 0% | 2% | 0% | 41% | 43% | 1% | 0% | 26% | 24% | 42% | 0% | 0% | 14% | 0% | 0% | 0% | 0% | 10% | 21% | 13%
4 | O=C(NCC1CC1)c1ccc(-c2cc(C(=O)NC3CC3)ccc2F)cc1 [GW810445] | 1% | 0% | 0% | 0% | 0% | 0% | 0% | 58% | 9% | 0% | 7% | 0% | 0% | 7% | 0% | 3% | 0% | 0% | 0% | 0%
5 | CCCC(=O)Nc1n[nH]c2ncccc12 [SB-601436] | 0% | 0% | 0% | 0% | 0% | 0% | 0% | 0% | 0% | 8% | 3% | 3% | 0% | 0% | 0% | 0% | 19% | 0% | 0% | 0%
6 | Cc1ccc2c(-c3ccnc(Nc4ccc(C(F)(F)F)cc4)n3)cnn2n1 [GW819776] | 17% | 84% | 22% | 29% | 17% | 10% | 27% | 54% | 0% | 41% | 28% | 0% | 0% | 0% | 19% | 8% | 53% | 0% | 0% | 7%
7 | Cn1cc(-c2cccc3c(N)c(C(N)=O)nnc23)cn1 | 36% | 52% | 60% | 3% | 3% | 37% | 17% | 11% | 20% | 6% | 53% | 30% | 21% | 13% | 0% | 0% | 23% | 44% | 21% | 0%
8 | Cn1ccc2ncnc(Oc3ccc(NC(=O)Nc4ccnc(C(F)(F)F)c4)c(Cl)c3)c21 | 0% | 19% | 6% | 0% | 0% | 0% | 0% | 17% | 0% | 0% | 0% | 7% | 3% | 7% | 0% | 9% | 0% | 35% | 0% | 1%
9 | CC(C(=O)NC1CCN(c2ccnc(Nc3ccc(F)cc3)n2)C1)c1ccc(Cl)cc1 (centres unmarked) [GSK1379713] | 35% | 0% | 0% | 6% | 0% | 0% | 0% | 27% | 10% | 53% | 6% | 5% | 0% | 0% | 0% | 0% | 0% | 17% | 0% | 0%
10 | Cc1cccc(-c2nc(Nc3ccncc3)c3sccc3n2)n1 [GW869641] | 35% | 42% | 28% | 0% | 62% | 42% | 25% | 27% | 38% | 21% | 30% | 7% | 19% | 0% | 2% | 8% | 41% | 50% | 7% | 21%
